Experimental data from PubChem BioAssay AID2685 (National Center for Advancing Translational Sciences (NCATS), 2010).
Hit rate of the full screen: of about 320,000 compounds, about 2,100 (0.66%) were called active. Roughly 53% stayed inconclusive and do not appear here. Calls come from the whole dose curve; as a rule, active = well fitted inhibition curve with a large enough effect in the signal ratio, with a control signal flat (not every such curve was filed as active); inconclusive = small, poorly fitted or top-dose-only effect, or effect the other way, or a change in a side signal; inactive = flat fitted curve, though single readings scatter; the % refers to the signal ratio. The entries come from a sample that favours actives as a whole.

Assay: qHTS Assay for Lipid Storage Modulators in Drosophila S3 Cells;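 for cell number change: cells counted by Cell Tracker Red CMTPX staining in the red channel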; for lipid storage change, negative = inhibition: % is set by controls: 0 for no effect and ±100 for the full control effect
Conditions: BODIPY lipid droplet fluorescence, 18-24 h, cells fed with added oleic acid; cell number change: measured here: cell count max response; series mostly up to 46.1 µM
How it was run: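 Laser-scanning cytometry quantifies lipid droplet accumulation (500–530 nm total intensity; droplet/cell object ratio) in oleic acid-fed (400 uM added) Drosophila S3 cells treated with a concentration series. 20 uM Triacsin C defined 100% inhibition.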
Potency is the fitted concentration of half-maximal effect.

SMILES	Potency	cell number change	lipid storage change, negative = inhibition
c1ccc(-c2nnc(-c3ccccc3)o2)cc1	inactive	0.828%	–
CC(OC(=O)c1nc(Cl)ccc1Cl)C(=O)Nc1ccccc1F (stereo unspecified)	inactive	-13.3%	–
CCCc1cc(=O)oc2cc(OCC(=O)N3C[C@H]4C[C@@H](C3)c3cccc(=O)n3C4)c(Cl)cc12	inactive	3.02%	–
CCc1ccccc1N(CC(=O)NCc1ccco1)C(=O)CCC(=O)Nc1nccs1	inactive	6.09%	–
CCOC(=O)c1ccc(N(CC(=O)NC2CCCCC2)C(=O)CNC(=O)c2ccco2)cc1	inactive	11.2%	–
COc1ccc(-c2cc(C(=O)O)[nH]n2)cc1OC	18.4 µM (active)	-22.4%	–
COc1ccc(C)cc1S(=O)(=O)N(CC(=O)Nc1cccc([N+](=O)[O-])c1)c1cc(C)cc(C)c1	inactive	–	–
CCn1c(CCNC(=O)c2ccc(Cl)cc2)n[nH]c1=S	1.84 µM (active)	24.6%	–
COC(=O)/C(C#N)=C\c1c(OC)[nH]c2ccccc12	inactive	-7.03%	–
COc1ccc(S(=O)(=O)N(C)c2ccc(C(=O)N3CCCCC3)cc2)cc1	inactive	–	–
CC(=O)N/N=C(\C)CC(=O)Nc1cccc2c1CCCC2	inactive	-11.4%	–
CCN(C(=O)CSc1nnc(Cc2ccccc2F)n1N)C1CCS(=O)(=O)C1 (stereo unspecified)	8.2 µM (active)	-2.07%	–
CCC(C)C(NC(=O)OCc1ccccc1)C(=O)NC(Cc1ccc(O)cc1)C(=O)OC (stereo unspecified)	inactive	15.2%	–
CCC(=O)Nc1cccc(NC(=O)c2cccc([N+](=O)[O-])c2)c1	inactive	5.3%	–
O=C(Nc1ccc(Cl)cc1)Nn1cnnc1	inactive	8.74%	–
Cn1c(C(=O)NCCC2=CCCCC2)cc2c(=O)n3ccccc3nc21	inactive	–	–
Cc1c(/C=N/NC(=O)c2cc(Br)ccc2O)c(=O)n(C)c(=O)n1C	5.8 µM (active)	-6.52%	–
CC(C(=O)NCCc1ccc(Cl)cc1)n1c(=O)c2cccn2c2cccnc21 (stereo unspecified)	0.517 µM (active)	-6.73%	–
COc1ccc([N+](=O)[O-])cc1NC(=O)CSCc1ccccc1	inactive	-5.97%	–
O=C(COC(=O)C1CCCN1C(=O)c1cccs1)Nc1ccc2c(c1)OCO2 (stereo unspecified)	inactive	11.1%	–
COc1ccc(S(=O)(=O)c2c(O)c3ccc(C(=O)Nc4ccc(F)cc4)cc3[nH]c2=O)cc1	inactive	-7.08%	–
COc1ccc(N(CC(=O)NC2CCCC2)C(=O)Cn2nnc(-c3ccc(F)cc3)n2)cc1	inactive	7.89%	–
Cn1nnnc1SCC(=O)Nc1ccccn1	5.8 µM (active)	-3.74%	–
CC(=O)N1CCc2cc(Br)cc(S(=O)(=O)NCCCN3CCCC(C)C3)c21 (stereo unspecified)	inactive	-1.7%	–
O=C(NCCNC1CCCCC1)c1ccco1	inactive	17.5%	–

SMILES	Potency	cell number change	lipid storage change, negative = inhibition
O=C(Nc1ccc(Cl)cc1)Nc1nnc(Cc2ccc([N+](=O)[O-])cc2)s1	inactive	3.06%	–
COC(=O)c1ccc(NC(=O)CCc2nnc3ccc(N4CCC5(CC4)OCCO5)nn23)cc1	inactive	-17.4%	–
CCc1cccc(NS(=O)(=O)c2ccc(-n3cccn3)cc2)c1	inactive	18.7%	–
COCCCn1c(C(=O)N2CC(C)OC(C)C2)cc2c(=O)n3cccc(C)c3nc21 (stereo unspecified)	inactive	0.298%	–
CCOC(=O)C(C)(C)NS(=O)(=O)c1ccc(Cl)c([N+](=O)[O-])c1	20.6 µM (active)	-25%	–
Cc1ccc(S(=O)(=O)N(C)C)cc1NC(=O)c1cncc(Br)c1	8.2 µM (active)	-18%	–
COc1cc(NC(=O)c2ccc(Br)cc2)c(OC)cc1NC(=O)c1ccccc1	18.4 µM (active)	-19.9%	–
Cc1cc(C)c(Cc2c(C)nc3c(C(=O)NCc4ccco4)cnn3c2C)c(C)c1	6.51 µM (active)	–	–
Cc1cc(C(=O)N(C)Cc2c(F)cccc2Cl)c2ccccc2n1	5.17 µM (active)	-7.26%	–
O=C(NCC1CC1)c1onc(CSc2ccc(F)cc2)c1C(=O)NCC1CC1	inactive	10.6%	–
Cc1ccc(-n2nc3c(=O)n(CC(=O)NCc4ccc(C)o4)nc(C)c3c2C)cc1	inactive	-10.7%	–
COc1cccc(NC(=O)CN(C)C(=O)C(C)Sc2ccccc2)c1 (stereo unspecified)	–	–	4.76% [at 0.0737 µM] (inactive)
Cn1c(=O)c(/C=C/c2ccc(F)cc2)nc2ccccc21	inactive	-1.08%	–
Cc1cccc(NC(=O)c2cc3c(=O)n4ccccc4nc3n(CC(C)C)c2=N)c1	inactive	2.38%	–
O=C1C(NS(=O)(=O)c2cccs2)=C(N2CCOCC2)C(=O)c2ccccc21	inactive	-7.78%	–
C[C@H](NC(=O)c1nc[nH]c1C(=O)N[C@@H](Cc1ccccc1)C(=O)OC(C)(C)C)C(=O)OCc1ccccc1	14.6 µM (active)	26.3%	–
C[C@H](C(=O)O)c1cccc(C(=O)c2ccccc2)c1	inactive	5.73%	–
COc1ccc(C(C)=O)cc1COC(=O)c1cnc(C)cn1	inactive	5.96%	–
CCCn1c(C)cc(C(=O)COc2ccc(C)nc2[N+](=O)[O-])c1C	inactive	5.33%	–
CCSc1nnc(NC(=O)Nc2cccc(C)c2)s1	inactive	17%	–
CCc1ccc(S(=O)(=O)Nc2ccncc2)cc1	inactive	-6.32%	–
CCN1CCN(Cc2ccc(OCc3ccccc3)c(OC)c2)CC1	inactive	-5.92%	–
O=C(Nc1ccc(Oc2cccnc2)cc1)C1CCN(Cc2cccc(Cl)c2)CC1	inactive	27.9%	–
COc1ccc(N(C(=O)c2snc(C(N)=O)c2N)C(C(=O)NC2CCCC2)c2cc(OC)ccc2OC)c(OC)c1 (stereo unspecified)	inactive	-0.901%	–
Cc1ccc(N(CC(O)CN2CCCC2)S(=O)(=O)c2ccc(C)cc2)cc1 (stereo unspecified)	inactive	-13%	–

SMILES	Potency	cell number change	lipid storage change, negative = inhibition
CN1/C(=C\C(=O)c2cccc([N+](=O)[O-])c2)Sc2ccccc21	1.84 µM (active)	-22.2%	–
Cc1cc(C)c(S(=O)(=O)Nc2ccccc2C(=O)N2CCOCC2)c(C)c1	25.9 µM (active)	-34.8%	–
COc1ccc(NC(=O)CN(C)C(=O)CSCc2ccc(C)cc2)cc1	10.3 µM (active)	-11%	–
Cc1cccc(-n2cc(CN3CCCN(C=O)CC3)c(-c3cccc(F)c3)n2)c1	inactive	-4.39%	–
N#Cc1ccsc1NC(=O)CN(Cc1ccccc1)Cc1ccccc1	inactive	-9.01%	–
Cc1c(C(=O)N2CCCCC2)c(S(=O)(=O)NCCc2ccccc2)c(C)n1C	inactive	-0.59%	–
CC(=O)N(CCC(c1ccco1)C(C)C)Cc1ccc(OC(C)C)cc1 (stereo unspecified)	inactive	-2.37%	–
O=C(Nc1ccc(Cl)cc1)C1CCC(=O)N1Cc1ccccc1Cl (stereo unspecified)	inactive	-16.5%	–
CCC(=O)Nc1ccc(Oc2ccc3c(c2)C(=O)NC3=O)cc1	inactive	-7.29%	–
O=Cc1c(Cl)nc2ccccn12	inactive	-2.46%	–
COc1ccccc1CCC(=O)Nc1cccc(S(=O)(=O)N2CCOCC2)c1	inactive	12.7%	–
CC(C)=C1C2CCC1C(C(=O)NCCc1ccccc1)C2C(=O)O (stereo unspecified)	inactive	6.84%	–
O=C(CN(C(=O)c1ccc(Cl)cc1)N1C(=O)C2C3C=CC(C3)C2C1=O)c1cccs1 (stereo unspecified)	–	-8.51%	5.92% [at 9.22 µM] (inactive)
COc1ccc(-n2ncc(C(C)NS(=O)(=O)c3ccc(C(C)=O)cc3)c2C)cc1 (stereo unspecified)	inactive	-7.79%	–
Cc1cccc(C)c1N(CC(=O)NCc1ccccc1)C(=O)c1csnn1	inactive	-7.94%	–
CC(C)C(NC(=O)c1ccco1)C(=O)NCc1ccc(C(=O)O)cc1 (stereo unspecified)	6.51 µM (active)	-31.6%	–
CCCOc1ccc(N2C(=O)CC(N3CCN(c4ccccc4F)CC3)C2=O)cc1 (stereo unspecified)	inactive	-7.57%	–
Cc1ccc(NC(=O)N(CCC(=O)O)Cc2ccccc2)cc1	inactive	–	–
Cc1ccc(-n2c(C)nnc2SCC(=O)N2CCc3ccccc3C2)cc1	inactive	-10.8%	–
C/C(=N\Nc1nccnc1Cl)c1ccc([N+](=O)[O-])cc1	inactive	-11.4%	–
CCOc1ccccc1N(CC(=O)Nc1ccccc1C(=O)N1CCCC1)S(C)(=O)=O	inactive	-13.5%	–
CCOC(=O)C1CCCCN1Cc1cc(Cl)ccc1O (stereo unspecified)	inactive	-14.7%	–
Cn1cc(Cl)c(C(=O)Nc2nc3ccc([N+](=O)[O-])cc3s2)n1	inactive	-2.18%	–
COc1ccc(CNC(=O)CN(C)S(=O)(=O)c2ccc(Cl)cc2)cc1	inactive	-9.55%	–
COc1cccc2sc(NNC(=O)COc3ccccc3)nc12	–	5.71%	-1.29% [at 9.22 µM] (inactive)

SMILES	Potency	cell number change	lipid storage change, negative = inhibition
CC(C)NC(=O)c1ccc(OC2CSC2)cc1	inactive	2.39%	–
COc1ccc(OC)c(CNC(=O)C2CCCN(c3ncnc4c3nc3n4CCCCC3)C2)c1 (stereo unspecified)	2.31 µM (active)	-11.8%	–
COc1ccc(N(CC(=O)Nc2ccc(C)c(C)c2)S(=O)(=O)c2c(C)n[nH]c2C)cc1	inactive	4.08%	–
COCCNC(=O)CN1C(=O)NC2(CCCc3cc(OC)ccc32)C1=O (stereo unspecified)	inactive	–	–
O=C(Cn1c2ccccc2c2nc3n(c(=O)c21)CCS3)Nc1ccccc1C(F)(F)F	inactive	-11.3%	–
COc1cccc(NS(=O)(=O)CC23CCC(CC2=O)C3(C)C)c1 (stereo unspecified)	3.66 µM (active)	-15%	–
CC1Cc2ccccc2N1C(=O)CNc1ccccc1N1CCCCC1 (stereo unspecified)	inactive	1.48%	–
CC1(C(=O)NCc2ccccc2)Oc2ccccc2NC1=O (stereo unspecified)	23.1 µM (active)	-4.11%	–
Fc1cccc(NC(=S)N2CCc3ccccc32)c1	inactive	-4.05%	–
CCc1nnc(NC(=O)C2CC(=O)N(C3CCCC3)C2)s1 (stereo unspecified)	inactive	8.4%	–
Cc1ccc[n+](CC(=O)N2CCCc3ccccc32)c1	inactive	-16.8%	–
CC(=C/c1ccco1)/C=N/NC(=O)c1nnn(-c2nonc2N)c1CN(C)C	inactive	–	–
C#CCN(C(=O)c1ccc(OC)c(OC2CCN(C(C)C)CC2)c1)C1CCCCC1	inactive	13.3%	–
Cc1ccc(S(=O)(=O)N(C)C)cc1NC(=O)COC(=O)c1ccc(Cl)cc1	inactive	–	–
Cc1nc2ccccc2c(N)c1C(=O)/C=C/c1ccccc1	14.6 µM (active)	-20.1%	–
Cc1ccc(-n2c3c(c(=O)[nH]c2=O)C(NS(=O)(=O)c2ccc(C)cc2)(C(F)(F)F)C(=O)N3)cc1 (stereo unspecified)	inactive	-0.886%	–
Cc1ccc(-c2nnn(CCC(=O)N3CCCCC3C)n2)cc1 (stereo unspecified)	inactive	10.5%	–
N#C/C(=C\c1c[nH]c2ccccc12)c1nnc2n1CCCCC2	inactive	6.3%	–
CC(=O)Nc1ccc(Nc2nnc(-c3ccc(O)cc3)c3ccccc23)cc1	inactive	9.07%	–
O=CC1=C(N2CCOCC2)/C(=C\c2ccccc2)CC1	inactive	1.5%	–
Cc1cccc([C@@H]2[C@@H]3C(=O)N(Cc4ccccc4)C(=O)[C@@H]3[C@]3(C)C(=O)N(c4cccc(Cl)c4)C(=O)N23)c1	inactive	-9.71%	–
O=C(Nc1cnccn1)Nc1cccc(Cl)c1Cl	inactive	-0.957%	–
CC(=O)c1sc(Nc2ccc(C)cc2)nc1C	inactive	7.99%	–
COc1ccc(C(=O)N/C(=C\c2cn(C)c3ccccc23)C(=O)N2CCOCC2)cc1	inactive	8.73%	–
COc1cc2c(cc1OC)CN(c1ccc3ccccc3n1)CC2	14.6 µM (active)	-10.9%	–
